# PAFAH2 inh: inhibitors of human PAFAH2. Q99487. recombinant PAFAH2, FP-rhodamine activity probe, fluorescence polarization. inhibition, % at 3.39 µM. actives 0.99% (n = 340,000). AID 492956;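 active = inhibition above the mean over all tested compounds plus 3 SD, cut at about 30% in these data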;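 note: inhibitors block probe labeling of enzyme so polarization drops; 0% = enzyme with DMSO and 100% = wells lacking PAFAH2 protein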
# PAFAH1B3 FP inh: blocks human PAF acetylhydrolase 1B catalytic subunit 3; recombinant PAFAH1B3, FP-rhodamine probe, fluorescence polarization; inhibition, % at 3.39 µM; actives 0.28% (n = 340,000);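 active = inhibition above the screen-wide average of all tested compounds plus 3 SD, cut at about 25% in these data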;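 note: 0% = enzyme with DMSO only and 100% = wells lacking PAFAH1B3 protein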
# DSG3 Ab inh: human desmoglein-3 autoantibody binding inhibition. P32926. DSG3-coupled beads, scFv-anti-DSG3-GFP binding, flow cytometry; active compounds read low. binding (percent of control), % at 10 µM. actives 0.48% (n = 310,000). AID 588358;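 active = binding more than 3 SD below its plate's average and above zero; inconclusive = below that plate limit but binding exactly zero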;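 note: hits lower antibody fragment binding to DSG3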
# M18AAP inhibitor: blocks P. falciparum M18 aspartyl aminopeptidase. actives 1.2% (n = 290,000). inhibition, % at 7.35 µM. AID 1822. recombinant PfM18AAP, H-Glu-NHMec fluorogenic cleavage;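 active = inhibition above the campaign mean inhibition over all tested compounds plus 3 SD, cut at about 28% in these data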;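 note: 0% = plate median of test compound wells and 100% = 2 mM ZnCl2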
# pPAFAH FP inh: inhibitors of human plasma PAF acetylhydrolase (pPAFAH) | Q13093 | recombinant pPAFAH, FP-rhodamine probe fluorescence polarization | inhibition, % at 3.39 µM | actives 1.5% (n = 330,000);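 active = inhibition above the mean inhibition across the screen plus 3 SD, cut at about 25% in these data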;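 note: inhibitors block binding of the rhodamine activity-based probe so polarization drops; 0% = enzyme with DMSO and 100% = wells lacking pPAFAH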
# PAFAH1B2 FP inh: inhibitors of human PAFAH1B2 | actives 1.2% (n = 340,000) | P68402 | recombinant PAFAH1B2, FP-rhodamine activity probe, fluorescence polarization | inhibition, % at 3.39 µM;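 active = inhibition above the mean of all tested compounds plus 3 SD, cut at about 24% in these data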;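 note: 0% = enzyme with DMSO and 100% = wells lacking PAFAH1B2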
# Target sequence (P68402 whole entry, looked up): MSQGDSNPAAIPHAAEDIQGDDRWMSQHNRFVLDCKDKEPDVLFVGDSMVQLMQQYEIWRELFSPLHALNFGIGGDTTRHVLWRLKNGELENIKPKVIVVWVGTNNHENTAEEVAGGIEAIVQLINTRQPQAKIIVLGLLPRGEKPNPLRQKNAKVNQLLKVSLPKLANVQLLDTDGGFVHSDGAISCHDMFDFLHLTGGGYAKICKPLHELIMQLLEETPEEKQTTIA
# PAFAH1B3 confirm: confirmation of human PAFAH1B3 inhibitors. recombinant PAFAH1B3, FP-Rh activity-based probe, fluorescence polarization. inhibition, % at 3.39 µM. actives 30% (n = 390). shares compounds with PAFAH1B3 FP inh;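 active = average inhibition over triplicate runs above the hit cutoff set in the earlier primary screen, cut at about 25% in these data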;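 note: 0% = enzyme with DMSO and 100% = wells lacking PAFAH1B3 protein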
# An asterisk follows results filed as active; ? = inconclusive; nt = no result shown. The list is not random: actives were taken first. Their share in the collection is about 3.8%.
SMILES,PAFAH2 inh,PAFAH1B3 FP inh,DSG3 Ab inh,M18AAP inhibitor,pPAFAH FP inh,PAFAH1B2 FP inh,PAFAH1B3 confirm
COc1cc(NC(=O)CN(c2cc(C)cc(C)c2)S(=O)(=O)c2c(C)noc2C)cc(OC)c1,-3,-6,110,-1,-3,-2,nt
CCN(CC)C(=O)c1ncn(C)c1C(=O)N(CC)CC,9,10,99,nt,3,6,nt
CN(CC(=O)Nc1cccc(F)c1)C(=O)CC1CC2CCC1C2 (configuration not stated),2,1,nt,-14,-5,8,nt
CCc1ccc(/C=C/C(=O)C2C(=O)c3ccccc3C2=O)cc1,11,28*,109,-1,10,9,8
CCC(=O)NC(NC(=S)Nc1c(C)n(C)n(-c2ccccc2)c1=O)C(Cl)(Cl)Cl (configuration not stated),3,0,94,10,-5,1,nt
CCc1cccc2c(N=O)c(O)[nH]c12,11,28*,103,1,10,12,24
COc1cc(CCNC2=CC(=O)c3ncccc3C2=O)ccc1O,13,35*,78,nt,nt,11,22
COc1cc(S(=O)(=O)NC(Cc2c[nH]c3ccccc23)C(=O)O)ccc1NC(C)=O (configuration not stated),-1,3,107,-7,-7,5,nt
CN=c1sc2c(n1C)C(=O)c1ccccc1C2=O,14,42*,nt,nt,nt,13,29*
CCOC(=O)c1c(C)[nH]c(O)c1C=Nc1ccc(Cl)cc1,-5,-2,nt,10,9,4,nt
Cc1cccc(NC(=O)CN2C(=O)N/C(=C\c3ccc(-c4cccc(C(=O)O)c4)o3)C2=O)c1,6,81*,97,4,10,8,76*
COc1ccc2[nH]c(C(=O)N/N=C/c3ccc(O)cc3O)cc2c1,16,48*,133,-2,nt,23,24
CC(C)C1Nc2ccc(C(=O)O)cc2C2C=CCC21 (configuration not stated),26,29*,101,12,23,12,16
COc1ccccc1NC(=O)NNC(=O)c1cc2ccccc2cc1O,2,32*,115,23,22,10,45*
COc1ccc(S(=O)(=O)N2CCN(Cc3ccco3)CC2)cc1,-11,6,109,-2,-1,2,nt
Cc1nc(C)c(C(=O)N2CCCC(C(=O)c3ccc(Cl)cc3C)C2)s1 (configuration not stated),8,0,111,1,5,-2,nt
CN(CC(=O)O)S(=O)(=O)c1ccc(F)cc1,-2,7,100,-3,4,2,nt
O=C(COC(=O)Cc1ccc(F)cc1)NC1CCCC1,9,13,105,nt,11,3,nt
O=C(NN=c1c(=O)c2ccccc2c1=O)c1ccccc1,3,38*,100,8,-1,2,32*
COc1cccc(-c2nc(-c3ccc4c(c3)-c3ccccc3S4(=O)=O)c(-c3ccccc3)[nH]2)c1OC,-4,-8,97,-3,5,-4,nt
CC(NC1=CC(=O)c2cccnc2C1=O)C(O)c1ccccc1 (configuration not stated),15,56*,85,nt,nt,13,43*
CCN(CC)C(=O)CSc1nnc(-c2ccccn2)n1-c1ccccc1OC,-1,2,89,-1,3,1,nt
COc1cc(C(=O)c2nccc3cc(OC)c(OC)cc23)c([N+](=O)[O-])cc1OC,2,40*,106,-2,2,2,8
COc1ccc(C(=O)NCc2cc(C)nc3ccccc23)cc1,0,2,107,-1,2,-4,nt
COc1cc(NCCCCCCN)c2ncccc2c1OC,11,57*,66,nt,nt,14,20
C[C@H](CO)N1C[C@H](C)[C@H](CN(C)S(=O)(=O)c2ccccc2)Oc2c(NS(C)(=O)=O)cccc2C1=O,9,0,104,nt,2,1,nt
S=C(c1ccc(Br)cc1)N1CCCC1,-2,11,108,-10,2,-3,nt
CC(=O)Nc1ccc2nc(NC(=O)c3ccc([N+](=O)[O-])o3)sc2c1,9,10,95,2,0,4,nt
CCOC(=O)C1=C(COC(=O)c2cc(Br)c(Br)s2)NC(=O)NC1C (configuration not stated),-1,4,94,nt,2,2,nt
